A short description of assay [1]: small molecules captured by biotinylated probe aFSTL3 – biochemical, small-molecule microarray, fluorescence 635/667, stem cell growth factor project, primary screen (AID 1064).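 Note: measures binding of the biotinylated anti-FSTL3 antibody to printed compounds.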 Conditions: higher = more signal.
Assay [2] can be described thus: binders from COS7 lysate, DM2A8 probe, primary screen, torsin A project, cell lysate, small-molecule microarray, fluorescence 635/667 (AID 1065). Conditions: higher = more signal, COS7 lysate expressing mutant human TOR1A.
Assay [3] in a line: small molecules captured by biotinylated probe aFGF2 – biochemical, small-molecule microarray, fluorescence 635/667, stem cell growth factor project, primary screen (AID 1067).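 Note: measures binding of biotinylated aFGF2 protein to printed compounds on slides; z-score merges feature fluorescence and signal-to-noise across triplicate slides.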 As to conditions: higher = more signal.
Assay [4] can be described thus: small molecules captured by biotinylated probe aFGF10 – biochemical, small-molecule microarray, fluorescence 635/667, stem cell growth factor project, primary screen (AID 1071).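 Note: score merges 667 nm spot intensity and signal to noise from triplicate slides.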 Conditions: higher = more signal.
In assay [5] the target is Neurogenic locus notch homolog protein 2 (Homo sapiens) (UniProt Q04721). As to the kind of experiment: small molecules binding Notch2 protein – biochemical, small-molecule microarray, 635 nm fluorescence, stem cell growth factors, primary screen (AID 1073). As to conditions: higher = more signal.
Assay [6] addresses Pro-neuregulin-1, membrane-bound isoform (Homo sapiens) (UniProt Q02297). As to the kind of experiment: small molecules binding neuregulin-1 protein – biochemical, small-molecule microarray, fluorescence 635/667, psychiatric disease protein project, primary screen (AID 1075).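 Note: score combines 667 nm spot fluorescence with signal to noise.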 As to conditions: NRG1 binding, 635 nm fluorescence, higher = more signal.
Assay [7] relates to Neuregulin-1 EGF-like domain. As to the kind of experiment: small molecules binding NRG1 EGF domain – biochemical, small-molecule microarray, 635 nm fluorescence, primary screen (AID 1081).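 Note: binding of the protein to compounds printed on small-molecule microarray slides.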 As to conditions: higher = more signal.
Assay [8] in a line: FRG1 expression reporter modulators in myotubes – cell-based, C2C12 myotubes, firefly/Renilla luciferase, luminescence, FRG1 inhibition for FSHD, primary screen (AID 1084). Conditions: FRG1 promoter luciferase, higher = more signal, called active from +8 up or from −8 down.
Assay [9] in a line: small molecules captured by biotinylated probe aFST – biochemical, small-molecule microarray, fluorescence 635/667, stem cell growth factor project, primary screen (AID 1086).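 Note: score merges 667 nm fluorescence with signal-to-noise of each printed compound spot.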 Conditions: higher = more signal.
The nature of assay [10]: binders of probe aHhip on microarray, primary screen, stem cell growth factor project, biochemical, small-molecule microarray, fluorescence 635/667 (AID 1087).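 Note: score merges spot fluorescence at 667nm with spot signal to noise ratio.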 Conditions: higher = more signal.
Assay [11] relates to PRMT1 (protein arginine N-methyltransferase 1). The assay can be described thus: small molecules binding arginine methyltransferase PRMT1 – biochemical, small-molecule microarray, 635 nm fluorescence, primary screen (AID 1088).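 Note: binding of Prmt1 protein to compounds spotted on small-molecule microarray slides.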 Conditions: higher = more signal.
A short description of assay [12]: growth effects on S. cerevisiae YJM789 – YJM789 clinical isolate, OD600, 24 h, basal, primary screen (AID 1089).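 Note: growth of clinical yeast isolate S. cerevisiae YJM 789 seeded 1000 cells per well; test concentration not given here.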 Conditions: higher = more signal, called active from +8 up or from −8 down.
Assay [13] can be described thus: S. pombe growth modifiers, basal conditions – strain 972, OD600, 24 h, no modulator, primary screen (AID 1090).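 Note: basal condition with compound alone and no growth modifier present; test concentration not given here.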 As to conditions: S. pombe 972 growth, higher = more signal, called active from +8 up or from −8 down.
Assay [14] is described as follows: budding yeast growth modifiers under rapamycin – strain BY4716, OD600, 96 h, primary screen (AID 1091). Note: test concentration not given here. Conditions: S. cerevisiae BY4716 + rapamycin, higher = more signal, called active from +8 up or from −8 down.
The target in assay [15] is Torsin-1A-interacting protein 2 (Homo sapiens) (UniProt Q8NFQ8). As to the kind of experiment: small molecules binding lysate-expressed LULL1 – cell lysate, human LULL1 lysate, 635/667 nm fluorescence, primary screen (AID 1092).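 Note: probe is lysate of COS7 cells overexpressing human LULL1; score merges per-feature 667 nm fluorescence with signal-to-noise.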 Conditions: small-molecule microarray, hLULL1 lysate binding, 635 nm fluorescence; higher = more signal.
The nature of assay [16]: optical density change of DRC41 E. coli – strain DRC41, OD650, 24 h, E. coli filamentation project, primary screen (AID 1093).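 Note: MC1000 strain lacking acrAB efflux and sulA so SOS filamentation is blocked; test concentration not given here.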 As to conditions: E. coli DRC41 growth, higher = more signal, called active from +8 up or from −8 down.
A short description of assay [17]: probe aLefty2 binding to arrayed compounds – biochemical, biotinylated probe, 635/667 nm fluorescence, primary screen (AID 1094).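 Note: score merges spot fluorescence near 667 nm with spot signal-to-noise ratio.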 Conditions: small-molecule microarray, higher = more signal.
Assay [18] relates to Noggin (protein binding on small-molecule microarray). As to the kind of experiment: small molecules binding Noggin protein – biochemical, 635/667 nm fluorescence, primary screen (AID 1095).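 Note: score merges 667 nm feature fluorescence with signal to noise over triplicate slides.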 Conditions: 635 nm fluorescence, higher = more signal.
Assay [19] concerns the target Neurogenic locus notch homolog protein 3 (Homo sapiens) (UniProt Q9UM47). As to the kind of experiment: small molecules binding NOTCH3 protein – biochemical, 635/667 nm fluorescence, primary screen (AID 1096). As to conditions: small-molecule microarray, 635 nm fluorescence, higher = more signal.
A short description of assay [20]: probe aEGFR binding to arrayed compounds – biochemical, biotinylated probe, 635/667 nm fluorescence, primary screen (AID 1097).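 Note: probe is a biotinylated anti-EGFR antibody binding compounds printed on slides; score combines fluorescence near 667 nm and signal to noise of each spot.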 Conditions: small-molecule microarray, higher = more signal.

Structures are written as SMILES. Active and inactive are the calls of the source.

Sequence of Neurogenic locus notch homolog protein 3 (Homo sapiens) (Q9UM47 whole entry, looked up): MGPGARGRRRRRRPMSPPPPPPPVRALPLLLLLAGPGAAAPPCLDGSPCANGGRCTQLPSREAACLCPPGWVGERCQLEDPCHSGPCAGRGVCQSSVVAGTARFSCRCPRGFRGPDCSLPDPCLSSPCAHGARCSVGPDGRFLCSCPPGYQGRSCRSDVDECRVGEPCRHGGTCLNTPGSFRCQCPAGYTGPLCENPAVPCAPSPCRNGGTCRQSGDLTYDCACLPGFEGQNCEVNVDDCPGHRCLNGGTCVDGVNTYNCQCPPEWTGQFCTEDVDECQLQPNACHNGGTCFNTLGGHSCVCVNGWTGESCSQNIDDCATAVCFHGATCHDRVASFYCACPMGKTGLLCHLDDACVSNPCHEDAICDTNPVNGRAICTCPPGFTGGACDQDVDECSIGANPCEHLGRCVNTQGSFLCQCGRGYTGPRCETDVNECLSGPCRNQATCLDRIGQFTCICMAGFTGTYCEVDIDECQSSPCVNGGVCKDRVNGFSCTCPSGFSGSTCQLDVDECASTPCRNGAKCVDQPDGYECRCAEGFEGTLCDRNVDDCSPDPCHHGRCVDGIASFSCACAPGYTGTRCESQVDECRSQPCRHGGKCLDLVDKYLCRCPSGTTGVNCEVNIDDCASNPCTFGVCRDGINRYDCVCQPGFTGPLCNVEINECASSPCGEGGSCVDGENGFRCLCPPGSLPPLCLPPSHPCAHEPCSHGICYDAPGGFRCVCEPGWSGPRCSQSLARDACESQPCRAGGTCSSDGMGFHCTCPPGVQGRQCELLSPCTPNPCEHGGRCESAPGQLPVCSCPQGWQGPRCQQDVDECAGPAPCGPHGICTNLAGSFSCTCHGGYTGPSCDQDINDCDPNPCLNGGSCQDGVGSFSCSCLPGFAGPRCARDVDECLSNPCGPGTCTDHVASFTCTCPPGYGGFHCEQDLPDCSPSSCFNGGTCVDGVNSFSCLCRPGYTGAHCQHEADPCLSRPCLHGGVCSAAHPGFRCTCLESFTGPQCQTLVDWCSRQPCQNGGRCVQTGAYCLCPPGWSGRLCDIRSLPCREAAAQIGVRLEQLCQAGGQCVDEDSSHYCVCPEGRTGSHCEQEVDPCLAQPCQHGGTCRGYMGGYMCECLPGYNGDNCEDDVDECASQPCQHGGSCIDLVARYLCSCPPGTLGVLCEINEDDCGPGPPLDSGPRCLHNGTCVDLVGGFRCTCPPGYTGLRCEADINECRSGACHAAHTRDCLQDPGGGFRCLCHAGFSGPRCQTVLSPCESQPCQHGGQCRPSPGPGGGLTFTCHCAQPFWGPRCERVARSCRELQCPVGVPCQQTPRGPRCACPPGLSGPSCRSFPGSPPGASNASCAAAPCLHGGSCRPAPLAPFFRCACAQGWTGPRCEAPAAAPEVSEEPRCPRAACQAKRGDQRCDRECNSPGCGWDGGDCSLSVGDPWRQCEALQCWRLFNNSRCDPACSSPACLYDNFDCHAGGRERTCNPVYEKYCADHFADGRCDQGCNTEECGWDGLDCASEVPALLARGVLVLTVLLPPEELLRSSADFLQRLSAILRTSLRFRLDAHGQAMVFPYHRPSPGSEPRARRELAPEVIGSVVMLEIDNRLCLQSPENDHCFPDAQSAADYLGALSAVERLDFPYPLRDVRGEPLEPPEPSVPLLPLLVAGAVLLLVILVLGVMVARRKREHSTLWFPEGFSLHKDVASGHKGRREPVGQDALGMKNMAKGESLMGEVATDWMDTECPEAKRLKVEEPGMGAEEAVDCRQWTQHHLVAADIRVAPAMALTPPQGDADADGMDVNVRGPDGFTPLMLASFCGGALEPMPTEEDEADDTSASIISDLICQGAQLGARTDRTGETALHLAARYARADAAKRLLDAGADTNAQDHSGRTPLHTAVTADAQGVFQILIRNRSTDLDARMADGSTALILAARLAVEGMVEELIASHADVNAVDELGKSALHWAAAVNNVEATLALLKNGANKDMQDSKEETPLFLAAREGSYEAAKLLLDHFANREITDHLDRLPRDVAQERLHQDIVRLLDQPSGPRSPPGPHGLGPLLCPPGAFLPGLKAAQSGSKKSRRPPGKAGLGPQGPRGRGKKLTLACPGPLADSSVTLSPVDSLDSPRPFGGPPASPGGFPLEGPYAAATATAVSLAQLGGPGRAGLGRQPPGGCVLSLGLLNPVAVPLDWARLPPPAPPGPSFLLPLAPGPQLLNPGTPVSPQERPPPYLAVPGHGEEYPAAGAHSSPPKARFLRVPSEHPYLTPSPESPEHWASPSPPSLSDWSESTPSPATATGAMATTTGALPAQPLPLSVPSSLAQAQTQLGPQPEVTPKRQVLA
Sequence of Torsin-1A-interacting protein 2 (Homo sapiens) (Q8NFQ8 whole entry, looked up): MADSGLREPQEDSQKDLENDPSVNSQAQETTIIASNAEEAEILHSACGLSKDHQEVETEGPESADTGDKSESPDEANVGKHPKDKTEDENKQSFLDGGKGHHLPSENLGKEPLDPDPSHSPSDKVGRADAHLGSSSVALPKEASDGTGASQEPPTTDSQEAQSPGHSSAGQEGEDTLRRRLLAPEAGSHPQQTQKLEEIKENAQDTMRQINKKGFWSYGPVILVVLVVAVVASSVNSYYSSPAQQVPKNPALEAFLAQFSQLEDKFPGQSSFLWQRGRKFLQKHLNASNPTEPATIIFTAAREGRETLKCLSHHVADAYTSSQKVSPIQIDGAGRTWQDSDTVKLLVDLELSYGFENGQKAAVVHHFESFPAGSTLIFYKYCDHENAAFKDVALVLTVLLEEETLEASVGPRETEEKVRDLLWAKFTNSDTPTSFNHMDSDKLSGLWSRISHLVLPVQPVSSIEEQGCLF
Sequence of Pro-neuregulin-1, membrane-bound isoform (Homo sapiens) (Q02297 whole entry, looked up, the tested form may be a part, canonical isoform): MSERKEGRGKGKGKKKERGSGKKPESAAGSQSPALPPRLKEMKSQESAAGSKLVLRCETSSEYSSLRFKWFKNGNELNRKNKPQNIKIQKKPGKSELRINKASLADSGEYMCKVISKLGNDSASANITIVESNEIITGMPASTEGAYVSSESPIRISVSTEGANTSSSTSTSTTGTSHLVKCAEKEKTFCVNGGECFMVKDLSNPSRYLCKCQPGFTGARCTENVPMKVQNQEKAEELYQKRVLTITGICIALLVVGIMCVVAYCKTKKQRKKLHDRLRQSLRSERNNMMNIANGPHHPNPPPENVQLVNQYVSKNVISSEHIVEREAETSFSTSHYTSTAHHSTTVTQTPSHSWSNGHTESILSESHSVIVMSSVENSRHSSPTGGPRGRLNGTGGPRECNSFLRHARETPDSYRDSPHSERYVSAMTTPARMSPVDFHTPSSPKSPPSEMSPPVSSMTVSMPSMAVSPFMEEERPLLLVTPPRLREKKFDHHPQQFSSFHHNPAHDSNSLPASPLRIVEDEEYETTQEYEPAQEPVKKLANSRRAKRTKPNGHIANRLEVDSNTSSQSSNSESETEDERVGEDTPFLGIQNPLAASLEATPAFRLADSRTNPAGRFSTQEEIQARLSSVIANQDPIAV

In the case of `NCCCCCNC(=O)[C@@H]1C[C@@H]2C(=O)N3CCC[C@H]3C(=O)N2[C@@H]1c1ccc(O)cc1`, the composite z-score in assay [1] was 1.19; in assay [2], 0.0642; in [3], 0.0232; in assay [4], 0.42; in [5], 0.714; in assay [6], 0.976. Also, the composite z-score in assay [7] was 1.1; in [9], 1; in [10], 0.0053; in assay [11] it was 0.61; in assay [15], 1.97; in [17] it was 0.512. The composite z-score in assay [18] is 0.408; in assay [19], 0.391; in [20], 0.171. Also, the z-score was 0.0207 (inactive) in [8]; 0.758 (inactive) in [12]; -0.986 (inactive) in assay [13]; 1.3 (inactive) in assay [14]; 1.05 (inactive) in assay [16].

Take `CC(C)=CCCC(C)=CC(O)C1C=CC2C(=O)N(c3ccccc3)C(=O)C2N1Nc1ccccc1F` (stereo not given): the composite z-score is -0.0417 in assay [1]; -0.113 in [2]; -0.138 in assay [3]; 0.498 in [4]; 0.765 in assay [5]; 1.49 in [6]. Besides, the composite z-score was 1.09 in assay [7]; -0.174 in assay [9]; -0.329 in assay [10]; 0.945 in assay [11]; 2.41 in [15]; -0.166 in assay [17]. Besides, the composite z-score in assay [18] was -0.0409; in assay [19], 0.761; in [20], -0.0828. The z-score in assay [8] was 0.314 (inactive); in assay [12], -1.23 (inactive); in [13], -0.347 (inactive); in [14], -0.707 (inactive); in assay [16], 0.401 (inactive).

Regarding `COCCOC(=O)N1C(=O)[C@@]2(c3cc(C#CCCO)ccc31)[C@H](c1ccccc1OCCO)N1[C@H](c3ccccc3)[C@H](c3ccccc3)OC(=O)[C@H]1[C@@H]2C(=O)N1CCCCCCC1`, the composite z-score in assay [1] stood at 2.91; in assay [2], 0.821; in assay [3], 0.452; in assay [4] it was 0.413; in assay [5], 1.14; in assay [6] it was 1.72. The composite z-score was 1.32 in assay [7]; 2.59 in assay [9]; 2.43 in assay [10]; 1.54 in assay [11]; 3.57 in [15]; 1.39 in [17]. For the same compound, the composite z-score worked out at 1.86 in [18], 1.05 in assay [19] and 0.837 in assay [20]. Further, the z-score in assay [8] was -3.3 (inactive); in assay [12], 1.76 (inactive); in assay [13], 0.11 (inactive); in assay [14], 2.88 (inactive); in assay [16], 1.06 (inactive).

In the case of `C=CCC(OC(C)=O)[C@@H]1[C@@H](N(Cc2ccc(-c3ccccc3)cc2)C(=O)c2ccc(C)cc2)c2cc(OCCCO)ccc2N1C(=O)Cc1ccc2ccccc2c1` (stereo not given in full), the composite z-score in assay [1] was -0.377; in [2], -0.221; in assay [3], -0.107; in assay [4], 0.0733; in assay [5] it was 0.0573; in assay [6] it was -0.283. The composite z-score in assay [7] was -0.422; in assay [9] it was 0.203; in assay [10], -0.134; in assay [11], 0.543; in [15], 0.51; in assay [17], -0.0042. The values for the composite z-score in assay [18], in assay [19] and in assay [20] were -0.0965, 0.187 and -0.126, respectively. Besides, the z-score was -2.08 (inactive) in [8]; -2.04 (inactive) in assay [12]; -0.71 (inactive) in [13]; -0.633 (inactive) in assay [14]; 1.64 (inactive) in assay [16].

Take `COc1ccc(C#Cc2ccc3c(c2)[C@]2(C(=O)N3)[C@H](C(=O)Nc3nc4ccccc4s3)[C@H]3C(=O)O[C@H](c4ccccc4)[C@H](c4ccccc4)N3[C@@H]2c2ccccc2OCCO)cc1`: the composite z-score in assay [1] is -0.0541; in [2], 0.125; in assay [3], -0.024; in assay [4], 0.313; in assay [5], 0.98; in [6], 0.907. For the same compound, the composite z-score is 0.919 in assay [7]; 0.723 in assay [9]; 0.176 in assay [10]; 1.36 in assay [11]; 3.08 in [15]; -0.0949 in assay [17]. Besides, the composite z-score in assay [18] is 0.486; in assay [19], 1.13; in assay [20] it was -0.106. Moreover, the z-score is 0.716 (inactive) in [8]; 2.56 (inactive) in [12]; 1.53 (inactive) in assay [13]; 1.59 (inactive) in assay [14]; 2.62 (inactive) in assay [16].

(Values after PubChem BioAssay.)
